In PubChem BioAssay AID588398 (Broad Institute, 2011):
Hit rate of the full screen: of about 1,200 compounds, about 110 (9.2%) were called active. About 8% were inconclusive and are not listed.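 The calls were made as follows: active = pathway reporter half-maximal dose under half the control reporter's, or control reporter unaffected while pathway reporter is inhibited; inconclusive = either signal flat at 30 to 70% inhibition or poorly fitted; inactive = the rest.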 Not all results are given here. Measured potencies and affinities stand elsewhere.

Experiment: LMP1 TES1 pathway selectivity over dsRED control – imaging, HEK293T, dual-color eGFP/dsRED, cherry-picks, selectivity assay for LMP1 NF-kB inhibitor project, dose response (AID 588398);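 also: 0% = median of neutral control wells and -100% = median of MG132 positive control wells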
Conditions: 48 h; HEK293T Tet-On dsRED counter-screen channel, at 19.5 µM (top of the series); activity change, negative = inhibition: at the top concentration

Row | SMILES | activity change, negative = inhibition
1 | CC1Cc2ccccc2N1c1ncnc(N)c1[N+](=O)[O-] (centres undefined) | -96.5% (inactive)
2 | CCCn1c(C)cc(C(=O)CN2C(=O)c3ccccc3S2(=O)=O)c1C | -3.28% (inactive)
3 | COc1cccc(/C=N/Nc2nccnc2Cl)c1O | -97.3% (inactive)
4 | COc1ccc(/C=C2\N=C(C)OC2=O)cc1[N+](=O)[O-] | 2.7% (inactive)
5 | CCN1CCN(Cc2ccc(NC(=O)c3ccc(C)c(NC(=O)c4cccc(-c5cn[nH]c(=O)c5)c4)c3)cc2C(F)(F)F)CC1 | -27.1% (inactive)
6 | Cc1cc(N)nc(=O)n1C1CC(O)C(CO)O1 (centres undefined) | 3.25% (inactive)
7 | N/C(=N\OC(=O)c1cccc(Br)c1)c1ccccn1 | 32.5% (inactive)
8 | COc1cc(C=C2CCCC(=Cc3ccc(OCC4CO4)c(OC)c3)C2=O)ccc1OCC1CO1 (centres undefined) | -100% (inactive)
9 | CS(=O)(=O)Nc1ccc(C2=NN(S(C)(=O)=O)C(c3ccccc3)C2)cc1 (centres undefined) | -21% (inactive)
10 | CCSc1nnc(NC(=O)CCn2c(=O)oc3ccccc32)s1 | 0.664% (inactive)
11 | c1nc(NCc2ccc3c(c2)OCO3)c2cc(-c3ccoc3)ccc2n1 | -90.8% (inactive)
12 | COc1ccc(N2C3=[N+](CC2(C)O)c2ccccc2CC3)cc1 (centres undefined) | 6.25% (inactive)
13 | c1ccc(-n2nnc3c(N4CCOCC4)ncnc32)cc1 | -0.029% (inactive)
14 | O=C(NCc1ccco1)C1CC(=O)N(c2cccc(Cl)c2)C1 (centres undefined) | -7.25% (inactive)
15 | COCCn1c(SCC(=O)NCc2ccco2)nnc1-c1c[nH]c2ccccc12 | -19.9% (inactive)
16 | O=C1CCC(C(=O)N2CCCCCC2)CN1CCc1ccc(Cl)cc1 (centres undefined) | 20.9% (inactive)
17 | COc1ccc(NC(=O)/C(C#N)=C/c2cc(C)n(-c3ccc(N4CCOCC4)c([N+](=O)[O-])c3)c2C)cc1 | -16.2% (inactive)
18 | CCOC(=O)c1cc(-c2ccccc2)n(CC(=O)Nc2cccc(OC)c2)c1C | 1.88% (inactive)
19 | CCOC(=O)c1nc(NCc2ccccc2F)c2ccccc2n1 | -11.5% (inactive)
20 | COc1cc(/C=N/NC(=O)c2cc(C34CC5CC(CC(C5)C3)C4)[nH]n2)ccc1O | 125% (inactive)
21 | COc1cc(/C=C2\SC(=S)N(NC(=O)c3ccncc3)C2=O)ccc1O | 19% (inactive)
22 | CCOC(=O)c1cn2nc(N3CCCC3)ccc2n1 | -6.07% (inactive)
23 | COc1ccc2[nH]c(-c3ccc(C)cc3)cc(=O)c2c1 | 61% (inactive)

Row | SMILES | activity change, negative = inhibition
24 | Cc1ccc(C(=O)Nc2nnc(SCC(=O)N3CCCc4ccccc43)s2)cc1 | -2.69% (inactive)
25 | O=C(C1CC1)N1N=C(c2ccc(Br)cc2)CC1(O)C(F)(F)F (centres undefined) | -8.66% (inactive)
26 | COc1ccccc1C(=O)Nc1c[nH]c(=O)[nH]c1=O | 18.2% (inactive)
27 | COc1ccccc1OCc1ccc(C(=O)c2ccccc2)cc1 | 3.8% (inactive)
28 | COc1ccc(-c2csc(Nc3cccc(C)n3)n2)cc1OC | -8.07% (inactive)
29 | CS(=O)(=O)c1ccc(Sc2nc3ccccc3s2)c([N+](=O)[O-])c1 | -78.6% (inactive)
30 | O=C(Nc1ncc(Br)s1)C(Cc1ccccc1)n1cccc1 (centres undefined) | 2.81% (inactive)
31 | CCOc1ccccc1C(=O)NC1CC2CCCC(C1)N2Cc1nnnn1Cc1ccco1 (centres undefined) | -15% (inactive)
32 | O=c1cc(C2CCCCC2)[nH]c(=O)[nH]1 | 13.5% (inactive)
33 | Cc1ccc(-c2nc3cccnc3o2)cc1NC(=O)COc1ccc(C(C)(C)C)cc1 | 1.26% (inactive)
34 | CNC(=S)N1N=C(c2cccs2)CC1c1ccc(F)cc1 (centres undefined) | 2.39% (inactive)
35 | Oc1ccc(C=NNC(=S)Nc2ccccc2)nc1 | -90.2% (inactive)
36 | S=C(N/N=C/c1ccc2ncccc2c1)Nc1cccnc1 | -20.2% (inactive)
37 | Cn1cc(S(=O)(=O)N2CCN(C(=O)c3ccco3)CC2)c(=O)n(C)c1=O | 18.5% (inactive)
38 | Cn1cccc1C(=O)OCC(=O)Nc1ccc2c(c1)OCO2 | 2.59% (inactive)
39 | Cc1cc(C)nc(SCC(=O)OCN2C(=O)c3ccccc3C2=O)n1 | 8.4% (inactive)
40 | O=C(Nc1ccc(N2CCOCC2)cc1)c1cnccn1 | -6.17% (inactive)
41 | Cc1ccccc1C(=O)N1CCN(c2ccc(NC(=O)c3ccco3)cc2Cl)CC1 | -42.5% (inactive)
42 | O=C(CCCOc1ccccc1)N1CCN(c2ccccc2)CC1 | 11.3% (inactive)
43 | N#CC(C#N)c1ccnc2ccccc12 | -82.8% (inactive)
44 | COc1ccc(NC(=O)C[C@H]2C(=O)N(CCc3ccccc3)C[C@@H]2c2ccc(OC)cc2)cc1 | -4.86% (inactive)
45 | COc1cc(OC)cc(-c2c(C#Cc3ccsc3)c3cc(-c4cc(OC)c(OC)c(OC)c4)ccc3n2C)c1 | 23.9% (inactive)
46 | COc1cccc(N=Nc2ccc(O)c3ncccc23)c1 | 67.8% (inactive)

Row | SMILES | activity change, negative = inhibition
47 | COc1cccc(C2Nc3ccc4ccccc4c3C3=C2C(=O)CC(C)(C)C3)c1OCC(=O)O (centres undefined) | -6.54% (inactive)
48 | COc1ccc(-n2c(C)c([N+](=O)[O-])c3ccc(O)c(CN(C)C)c32)cc1 | -87.1% (inactive)
49 | COc1ccc(/C=C2\SC(=O)N(CCCC(=O)Nc3ccc(C(=O)O)cc3)C2=O)cc1 | 9.66% (inactive)
50 | Cc1ccc(C(=O)Nc2ccc3c(c2)OCCO3)cc1 | -12.8% (inactive)
51 | O=C(Nc1ccc2c(c1)OCCO2)c1ccccn1 | -10.5% (inactive)
52 | CCc1nc(SCC(=O)c2ccc3c(c2)OCCO3)c2ccccc2n1 | 18.3% (inactive)
53 | Cc1ccc(C(=O)Nc2ccc3c(c2)OCCO3)c(Cl)c1 | 0.084% (inactive)
54 | O=C(CCCN1C(=O)[C@H]2CC=CC[C@H]2C1=O)NCc1nc(-c2ccc(Cl)cc2)no1 | 17.4% (inactive)
55 | CC1(C)CC(=O)C(CC2=C(O)CC(C)(C)CC2=O)=C(O)C1 | 7.08% (inactive)
56 | CC(C)CC1C(=O)N(Cc2cn(CC3CCCCC3)nn2)CCS(=O)(=O)N1Cc1ccc(-c2ccc(F)nc2)cc1 (centres undefined) | -20.1% (inactive)
57 | Cc1cc(=O)[nH]c(N=N/C(=N/Nc2ccccc2C)c2ccccc2)n1 | 9.37% (inactive)
58 | COC(=O)c1ccccc1NC(=O)CSc1nnnn1C | 9.51% (inactive)
59 | COc1ccc(S(=O)(=O)NCC(c2cccnc2)N2CCN(c3ccc(F)cc3)CC2)cc1C (centres undefined) | -17.3% (inactive)
60 | O=C(CCNc1cccc(F)c1)c1cc2ccccc2o1 | -15.3% (inactive)
61 | NC(=O)c1sc2nccc(Nc3ccccc3)c2c1N | -95.8% (inactive)
62 | Cc1nn(-c2ccccc2)c(Cl)c1C1C(C#N)=C(N)Oc2n[nH]c(C)c21 (centres undefined) | -74.2% (inactive)
63 | O=S(=O)(c1ccc2c(c1)C(=NO)c1cc(S(=O)(=O)N3CCCCC3)ccc1-2)N1CCCCC1 | -16.7% (inactive)
64 | COc1ccc(S(=O)(=O)N2CCOCC2)cc1NC(=O)COC(=O)CCS(=O)(=O)c1ccc(C)cc1 | -0.234% (inactive)
65 | Oc1ccc2ccccc2c1N=Nc1ccccn1 | -97.9% (inactive)
66 | c1ccc(C(=NNc2nc3ccccc3s2)c2ccccn2)cc1 | -98.4% (inactive)
67 | CCOC(=O)c1sc(NC(=O)CNCc2ccccn2)c(C(=O)OCC)c1C | 15.4% (inactive)
68 | Oc1c(N=NC(=S)Nc2ccccc2F)c2ccccc2n1Cc1ccccc1 | 13.8% (inactive)
69 | COc1ccc(OCc2cccc(C(=O)NN)c2)cc1 | 22% (inactive)
